Bioassay records (PubChem BioAssay)
The list is not random: actives were taken first. Their share in the collection is about 12%.
Sfp inh: qHTS Assay for Inhibitors of Bacillus subtilis Sfp phosphopantetheinyl transferase (PPTase); Biochemical Sfp PPTase activity, qHTS; Potency, µM, inactives show largest response in the series, negative = inhibition, most hits filed as inhibitors; 4'-phosphopantetheinyl transferase ffp (Bacillus subtilis), Q9F4F7; hit rate 3.5% among 310,000;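 further: the enzyme is Sfp with the accession as filed and its product quenches rhodamine fluorescence; 0% = enzyme reaction without inhibitor and -100% = no enzyme wells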
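Compounds were incubated with enzyme (final 15 nM) for 15 min at room temperature before substrate addition started the reaction. Fluorescence at 525 nm excitation, 598 nm emission was recorded immediately and after 30 minutes.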
BAZ2B inh: qHTS Assay for Inhibitors of BAZ2B; Bromodomain adjacent to zinc finger domain protein 2B (Homo sapiens), Q9UIF8; hit rate 4.4% among 360,000; Potency, µM (doses to about 114 µM), without a hit: top-dose activity change, negative = inhibition, actives largely listed as inhibitors; AlphaScreen BAZ2B-H3K14Ac peptide displacement; further: on the % scale 0 is the no-effect control and ±100 the full control effect; nearly all actives have a fitted effect of over 60% in size
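AlphaScreen displacement of biotin-H3(5-23)K14Ac peptide (50 nM final) from BAZ2B (50 nM final) in PBS pH 7.4, 0.01% Tween-20; complex preformed 30 min RT, then compounds (top 110 uM) 30 min RT, beads 20 min dark.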
JMJD2A Tudor inh: qHTS Assay for Inhibitors of JMJD2A-Tudor Domain; Lysine-specific demethylase 4A (Homo sapiens), O75164; AlphaScreen JMJD2A-Tudor / H3K4me3 peptide binding; Potency, µM (top dose mostly 114 µM), without a hit: at the highest dose activity change, negative = inhibition, usual class: inhibitors; hit rate 4.4% among 390,000; AID 504339, 2011; further: on the % scale 0 is the no-effect control and ±100 the full control effect; nearly all actives have a fitted effect of over 50% in size
G9a inh: qHTS Assay for Inhibitors of Histone Lysine Methyltransferase G9a; hit rate 8.8% among 350,000; Potency, µM (doses to about 102 µM), for inactives: at the highest dose activity, negative = inhibition, actives largely listed as inhibitors; AID 504332, 2011; Histone-lysine N-methyltransferase EHMT2 (Homo sapiens), Q96KQ7; G9a H3K9 monomethylation, AlphaScreen, 2 h; further: on the % scale 0 is the no-effect control and ±100 the full control effect; nearly all actives have a fitted effect of over 75% in size
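Step 1: enzyme (final 20 nM) with compound, 15 min RT. Step 2: substrate peptide 500 nM and SAM 20 uM, 2 h RT. Step 3: anti-H3K9me1 antibody and AlphaScreen beads, 10 min, then plate read.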
HP1b chromo inh: HTS for Inhibitors of HP1-beta Chromodomain Interactions with Methylated Histone Tails | AlphaScreen HP1-beta / biotin-H3K9me3 peptide binding | hit rate 0.56% among 390,000 | AID 540317, 2011 | Potency, µM (doses to about 114 µM), inactives show at the highest dose activity change, negative = inhibition, hits mostly inhibitors | Chromobox protein homolog 1 (Homo sapiens), P83916; further: nearly all actives have a fitted effect of over 70% in size
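Compound inhibition of the preformed complex between 50 nM HP1-beta and 50 nM biotinylated H3K9me3 peptide was read by AlphaScreen. Buffer was PBS pH 7.4 with 0.01% Tween-20. Incubations ran 30 min at room temperature, with 10 ug/mL donor/acceptor beads.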
L3MBTL1 block: qHTS Assay for the Inhibitors of L3MBTL1; Lethal(3)malignant brain tumor-like protein 1 (Homo sapiens), Q9Y468; Potency, µM (top dose mostly 57.1 µM), without a hit: at the highest dose activity, negative = inhibition, actives largely listed as inhibitors; hit rate 0.66% among 230,000; AlphaScreen L3MBTL1–H3K9me1 peptide binding; further: on the % scale 0 is the no-effect control and ±100 the full control effect; nearly all actives have a fitted effect of over 60% in size
Target sequence (Q9Y468 whole entry, looked up): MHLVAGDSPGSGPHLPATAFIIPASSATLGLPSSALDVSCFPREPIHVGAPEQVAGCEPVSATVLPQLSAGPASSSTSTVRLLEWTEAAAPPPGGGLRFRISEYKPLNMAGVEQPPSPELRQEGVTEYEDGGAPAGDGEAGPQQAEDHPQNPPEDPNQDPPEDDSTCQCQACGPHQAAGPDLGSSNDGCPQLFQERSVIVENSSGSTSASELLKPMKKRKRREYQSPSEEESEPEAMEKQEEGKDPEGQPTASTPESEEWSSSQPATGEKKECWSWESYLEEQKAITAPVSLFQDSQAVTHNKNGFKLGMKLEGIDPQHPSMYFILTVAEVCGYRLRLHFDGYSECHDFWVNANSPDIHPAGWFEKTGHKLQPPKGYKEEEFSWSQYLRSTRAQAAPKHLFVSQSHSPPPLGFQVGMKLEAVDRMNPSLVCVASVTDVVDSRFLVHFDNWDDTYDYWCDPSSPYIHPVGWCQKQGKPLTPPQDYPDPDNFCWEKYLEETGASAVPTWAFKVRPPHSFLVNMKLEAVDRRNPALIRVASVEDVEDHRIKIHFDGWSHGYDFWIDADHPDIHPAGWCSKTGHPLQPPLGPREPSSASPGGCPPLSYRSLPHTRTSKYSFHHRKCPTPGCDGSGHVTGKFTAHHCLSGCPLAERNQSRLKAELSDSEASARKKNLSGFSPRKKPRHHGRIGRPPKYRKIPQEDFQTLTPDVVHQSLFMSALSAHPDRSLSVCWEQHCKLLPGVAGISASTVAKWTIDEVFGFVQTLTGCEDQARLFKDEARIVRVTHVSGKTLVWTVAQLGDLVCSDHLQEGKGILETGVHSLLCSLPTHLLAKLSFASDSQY
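AlphaScreen proximity signal between nickel-chelate acceptor and streptavidin donor beads (final 10 ug/mL) reports binding of 50 nM L3MBTL1 to 75 nM biotin-H3 K9me1 peptide; complex incubated with compounds 30 min at room temperature; cefsulodin titration as control.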
* = called active by the depositor; u = inconclusive; x = no result given; ! = a repeat was not active; [ ] = dose if it differs, or a comment. The call rests on the fitted dose curve; in most records, active means well fitted curve in the direction sought with a large enough effect; inconclusive means small, poorly fitted or top-dose-only effect, or another doubt; inactive means no such curve, though single readings can be large; an effect the other way counts as inactive or inconclusive. Potency means the concentration at half of the fitted maximal effect.

SMILES	Sfp inh	BAZ2B inh	JMJD2A Tudor inh	G9a inh	HP1b chromo inh	L3MBTL1 block
CCOc1ccccc1-c1noc(CSc2nnc(-c3ccncc3)n2-c2ccc(F)cc2)n1	x	-21%	-21%	1%[59 µM]	24%	x
O=[N+]([O-])c1ccc(N2CCN(C(=S)c3cccc([N+](=O)[O-])c3)CC2)cc1	5.6µM*	56µM*	u	2µM*	11µM*	x
O=C(Nc1ccccc1)N1CCc2scc[n+]2-c2ccccc21	u	-8%	-20%	-16%[59 µM]	-5%	1%
COc1ccc(NC(=O)Cn2cc(S(=O)(=O)N3CCN(c4ccccc4F)CC3)c3ccccc3c2=O)cc1Cl	x	-2%	-13%	-19%[59 µM]	21%	x
CC(=O)Nc1ccc(NS(=O)(=O)c2ccc(CN3C(=O)c4cccnc4C3=O)cc2)cc1	11%	79µM*	-10%	12%	35%	x
CCOc1ccc(Cc2n[nH]c(=S)n2N)cc1	56µM*	-31%	8.9µM*	u	u	0%
Cc1ccc(-n2nnnc2CNC(=O)C(C)(C)C)cc1C	x	4%	0%	6%[59 µM]	24%[57 µM]	x
NNc1nc(-c2ccccc2)cc(-c2ccccc2O)n1	-5%	50µM*	u	7%	3%	-17%
CC(C)(C)OC(=O)NCc1ccc(CNC(=O)c2nc[nH]c2C(=O)N2CCc3ccccc3C2)cc1	x	50µM*	-23%	9%[2.33 µM]	45%	-15%
Oc1ccc(N=Cc2ccc(O)c(O)c2)cc1	45µM*	45µM*	56µM*	1.3µM*	u	8.9µM*
CCn1cc(/C=C/c2cc[n+](C)cc2)c2ccccc21	-8%	u	-4%	-25%[2.33 µM]	42%	x
CN(C)c1ccc(CCc2ccc(N)cc2)cc1	x	x	56µM*	x	50µM*	x
CCOC(=O)CNC(=O)O[C@H]1C(=O)c2cc(OC)ccc2O[C@@H]1c1ccc(OC)c(Br)c1	18%	x	x	x	x	x
COc1ccc(-c2ccc(/C=N/NC(=O)Cc3nnc(N)s3)o2)cc1Cl	u	u	-29%	20µM*	1%	-3%
Cc1cc(C)cc(N2C(=O)CSC23C(=O)N(Cc2c(F)cccc2Cl)c2ccccc23)c1 (configuration not stated)	x	-2%[57.1 µM]	-29%	u	24%	x
COc1cc2c(cc1OC)-c1cc(=Nc3c(C)cc(C)cc3C)n(C)c(=O)n1CC2	71µM*!	x	u	21µM*	-25%[57 µM]	x
O=C(CN1C(=O)S/C(=C/c2ccccn2)C1=O)N1CCOCC1	12%	-24%	-6%	2%	13%	x
CCOc1ccc(CCNC(=O)CCCc2nnc3n(CCCOC)c(=O)c4sccc4n23)cc1	x	-12%	3%	3%[59 µM]	56%	x
Cc1ccc(/C=N/Nc2ccc(Cl)nn2)cc1	2%	0%	-7%	9%[12.7 µM]	9%[57 µM]	x
c1cn2cc(CN3CCOCC3)nc2s1	-8%	6%	-17%	-42%[59 µM]	15%	6%
COc1cc(/C=N\Nc2cc(=O)n(C)c(=O)n2C)ccc1O	-6%	-4%	-3%	6%[59 µM]	14%	-3%
CCn1c(=O)c2sccc2n2c(CCC(=O)Nc3ccc(C(C)C)cc3)nnc12	x	3%	-21%	-5%[59 µM]	16%	x
CCc1cc2c(=O)n(Cc3ccco3)c(SCC(=O)NC3CCS(=O)(=O)C3)nc2s1 (configuration not stated)	32µM*	-20%	-28%	50µM*	11%	3%
Cc1ccc(NC(=O)CSc2nnc(C)n3c2cc2sccc23)c(C)c1	x	u	-18%	u	-6%	x
O=C(CSc1n[nH]c(-c2ccco2)n1)Nc1ccc(F)cc1	3%	-4%	-18%	6%	-6%	x
SMILES	Sfp inh	BAZ2B inh	JMJD2A Tudor inh	G9a inh	HP1b chromo inh	L3MBTL1 block
O=C1c2ccccc2C(=O)N1CCCc1nc(-c2ccccn2)no1	-16%	u	79µM*	22%[59 µM]	-14%	3%
O=C(Cn1c(NCCCO)nc2ccccc21)c1ccc(Cl)cc1Cl	-14%	-31%	-25%	79µM*	-2%	x
Cc1ccc(OCC(=O)NCC2(N(C)C)CCCCC2)cc1C	x	-5%	-7%	-10%[59 µM]	36%	x
Cc1cc(C(=O)N/N=C/c2ccc(C)o2)c2ccccc2n1	-25%	-8%	-8%	u	36%	-8%
CCN(CC)c1ccc(NC(=O)C2CC3CCC2C3)cc1 (configuration not stated)	-18%	-68%	79µM*	6.3µM*	u	u
Cc1cccc(/C=N/NC(=O)c2ccc(F)cc2)n1	40µM*	11%	4%	14%	56%	x
c1ccc(-c2cccc(N3CC[C@@]4(CCCNC4)C3)c2)cc1	-26%	x	x	-40%[12.7 µM]	x	x
Cc1ccc(-c2ccc(/C=N/NC(N)=S)o2)cc1	20µM*	-28%	-35%	8.9µM*	u	-14%
O=C1CCCC(C(C(=O)OCc2ccccc2)C(=O)OCc2ccccc2)C1 (configuration not stated)	-5%	x	x	x	x	x
CN(C)c1ccc(-c2nccc(Nc3ccc(F)cc3)n2)cc1	u	x	x	1%[0.501 µM]	x	x
CCc1ccc(CNCc2c(C(=O)O)n(Cc3ccc(C)cc3)c3cc(C)ccc23)cc1	x	u	-28%	-41%[59 µM]	14%	x
CCOc1ccccc1/C=N/n1c(COc2ccccc2)n[nH]c1=S	35µM*	u	u	14µM*	-4%	x
Cc1cccc(N=C2NN=C(c3ccc4c(c3)OCCO4)CS2)c1	-25%	-39%	-21%	19%[12.7 µM]	-22%	-18%
CCCCc1nnc(NC(=O)CCS(=O)(=O)Cc2ccccc2)s1	6%	-2%	1%	u	22%	x
COC(=O)c1ccccc1NC(=O)NCc1ccco1	13%	7%	-13%	-1%[59 µM]	22%	-1%
NC(CCC(=O)N[C@@H](CS)C(=O)NCC(=O)O)C(=O)O (some centres not stated)	-1%	x	x	-4%[2.33 µM]	x	x
